{"source": "PubChem BioAssay (NCATS)", "note": "Inconclusive results are not listed. Activity calls are given as the source filed them. Calls come from the whole dose curve; as a rule, active = well fitted cell-killing curve with a large enough effect; inconclusive = small, poorly fitted or top-dose-only effect, or effect the other way; inactive = flat fitted curve, though single readings scatter. % is set by controls: 0 for no effect and ±100 for the full control effect."}
{"tested_on": "JEG-3", "assay": "Primary qHTS to identify gynecologic anti-cancer compounds using libraries of approved drugs and bioactive compounds (AID 1345084); note: nearly all actives have a fitted effect of over 55% in size", "conditions": "Gynecologic cancer cell panel viability, ATPlite luminescence, 48 h; series mostly up to 57.5 µM; activity change, negative = cytotoxicity: at the top concentration", "outline": "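Cell viability after 48 h drug treatment, ATPlite luminescence readout; five doses.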"}
{"smiles": "COC(=O)CC(C)(O)CC(=O)OCc1ccc(O[C@@H]2O[C@H](CO)[C@@H](O)[C@H](O)[C@H]2O)cc1", "note": "(stereo partly drawn)", "activity change, negative = cytotoxicity": "0.336% [at 25.3 µM] (inactive)"}
{"smiles": "CC[C@@H](O)C[C@@H]1C(C)=C[C@@H]2CCCC[C@@H]2[C@@]1(C)C(=O)O", "activity change, negative = cytotoxicity": "5.16% (inactive)"}
{"smiles": "C=C1CCC2C(C)(C(=O)O)CCCC2(C)C1CC/C(=C\\CO)CO", "note": "(stereo not drawn)", "activity change, negative = cytotoxicity": "-2.4% [at 38.5 µM] (inactive)"}
{"smiles": "Cc1oc2ccccc2c1CNC(=O)NCc1cccs1", "activity change, negative = cytotoxicity": "15.2% (inactive)"}
{"smiles": "CCC(C)C(=O)OC1CC(C)C=C2C=CC(C)C(CCC(O)CC(O)CC(=O)O)C21", "note": "(stereo not drawn)", "activity change, negative = cytotoxicity": "7.93% [at 25.3 µM] (inactive)"}
{"smiles": "C[C@]12C=C[C@@]3(CCC4[C@](C)(CO)CCC[C@@]4(C)C3CC1)C2", "note": "(stereo partly drawn)", "activity change, negative = cytotoxicity": "7.74% (inactive)"}
{"smiles": "CC(C)CC1NC(=O)C(C)NC(=O)C(CC(C)C)OC(=O)CCCNC1=O", "note": "(stereo not drawn)", "activity change, negative = cytotoxicity": "2.31% [at 38.5 µM] (inactive)"}
{"smiles": "COC1/C=C/C(C)(O)C(SCC(N)C(=O)O)CC(=O)OC(C)C(C)CC/C=C/1C", "note": "(stereo not drawn)", "activity change, negative = cytotoxicity": "-14.3% [at 25.3 µM] (inactive)"}
{"smiles": "CC/C=C\\CC1C(=O)C=CC1(CCCCCCCC(=O)O)OC(C)=O", "note": "(stereo not drawn)", "activity change, negative = cytotoxicity": "0.204% [at 38.5 µM] (inactive)"}
{"smiles": "CC1OC(OC2C(C)OC(OC3C(O)C(CO)OC(O[C@H]4CC[C@@]5(C)C(CC[C@]6(C)C5CC=C5C7[C@@H](C)[C@H](C)CC[C@]7(C(=O)O)CC[C@]56C(=O)O)C4(C)C)C3O)C(O)C2O)C(O)C(O)C1O", "note": "(stereo partly drawn)", "activity change, negative = cytotoxicity": "-5.03% [at 11.6 µM] (inactive)"}
{"smiles": "C[C@@H]1O[C@@H](OC[C@H]2O[C@@H](OC(CCCCc3ccc(O)cc3)CCc3ccc(O)cc3)[C@H](O)[C@@H](O)[C@@H]2O)[C@H](O)[C@H](O)[C@H]1O", "note": "(stereo partly drawn)", "activity change, negative = cytotoxicity": "-3.16% [at 25.3 µM] (inactive)"}
{"smiles": "CC(c1ncncc1F)C(O)(Cn1cncn1)c1ccc(F)cc1F", "note": "(stereo not drawn)", "activity change, negative = cytotoxicity": "3.47% (inactive)"}
{"smiles": "CC1(C=O)CC[C@]2(C(=O)O[C@@H]3O[C@H](CO)[C@@H](O)[C@H](O)[C@H]3O)CC[C@]3(C)C(=CCC4[C@@]5(C)C[C@H](O)[C@H](O[C@@H]6OC[C@@H](O)[C@H](O)[C@H]6O)[C@@](C)(CO)C5CC[C@]43C)C2C1", "note": "(stereo partly drawn)", "activity change, negative = cytotoxicity": "12.1% [at 11.6 µM] (inactive)"}
